Rows were chosen to be rich in hits. Some 11% of all compounds tested hit in one or more screens of this group.
hNpr1 antagonist: Natriuretic polypeptide receptor (hNpr1) antagonism - Primary qHTS; Atrial natriuretic peptide receptor 1 (Homo sapiens), P16066; HEK293 hNpr1 GloSensor cGMP, ANP-stimulated luminescence; Potency, µM (doses to about 46.3 µM), inactives show at the highest dose activity change, negative = inhibition, actives largely listed as inhibitors; 76,000 compounds, 1.6% hits; calls by dose curve; note: nearly all actives have a fitted effect of over 60% in size
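HEK293 cells stably expressing human Npr1 and cGMP GloSensor pGS-40F, loaded 2 h with 2% GloSensor reagent, given compound 30 min at room temperature. Luminescence read before and 20 min after 0.1 nM hNppA.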
FLuc inh: Firefly luciferase inhibition profiling of diverse chemical library using quantitative high-throughput screening; Luciferin 4-monooxygenase (Photinus pyralis), P08659; purified P. pyralis luciferase, luminescence, biochemical; Potency, µM (highest dose often 115 µM), hits mostly inhibitors; 76,000 compounds, 2.5% hits; note: nearly all actives have a fitted effect of over 65% in size
Target sequence (P08659 whole entry, looked up): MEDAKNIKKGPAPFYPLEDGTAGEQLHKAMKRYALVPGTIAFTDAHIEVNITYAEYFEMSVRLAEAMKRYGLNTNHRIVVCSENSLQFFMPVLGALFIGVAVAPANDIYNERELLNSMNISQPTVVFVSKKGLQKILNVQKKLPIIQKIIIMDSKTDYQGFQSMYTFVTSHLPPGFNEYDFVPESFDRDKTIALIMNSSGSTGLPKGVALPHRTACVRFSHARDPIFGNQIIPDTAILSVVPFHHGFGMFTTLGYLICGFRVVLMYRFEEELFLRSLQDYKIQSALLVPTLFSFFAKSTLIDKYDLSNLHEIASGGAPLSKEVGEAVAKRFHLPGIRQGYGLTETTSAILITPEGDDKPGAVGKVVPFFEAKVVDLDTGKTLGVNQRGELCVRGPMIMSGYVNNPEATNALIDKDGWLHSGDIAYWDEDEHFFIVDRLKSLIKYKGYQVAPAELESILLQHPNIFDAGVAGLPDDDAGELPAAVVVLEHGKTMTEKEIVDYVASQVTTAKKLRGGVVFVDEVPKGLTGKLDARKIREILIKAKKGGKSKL
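Luminescence read by CCD imaging after purified firefly luciferase (10nM final) was added to substrate buffer holding 10uM D-luciferin and 10uM ATP, pH 7.5, pre-dosed with compound.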
HEK293 tox: Cytotoxic Profiling in HEK 293 Cell Line of Diverse Libraries Using Quantitative High-Throughput Screening; HEK 293 viability, ATP luminescence (CellTiter-Glo), 48-72 h; Potency, µM (series often up to 115 µM), for inactives: at the top dose activity change, negative = cytotoxicity, actives largely listed as inhibitors; 94,000 compounds, 6.6% hits; note: nearly all actives have a fitted effect of over 60% in size
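Cells seeded first (HEK 293, 250 cells/well), then compound added by pintool. Incubation ran 48 or 72 hr at 37 degree Celsius. CellTiter-Glo was added and luminescence imaged after 10 min at room temperature.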
NIH3T3 tox: Cytotoxic Profiling in NIH 3T3 Cell Line of Diverse Libraries Using Quantitative High-Throughput Screening; NIH 3T3 viability, CellTiter-Glo ATP luminescence, 48-72 h; Potency, µM (highest dose often 96.7 µM), without a hit: at the highest dose activity change, negative = cytotoxicity, most hits filed as inhibitors; 94,000 compounds, 4.3% hits; AID 1345082, 2018; note: nearly all actives have a fitted effect of over 55% in size
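Cytotoxicity was measured by CellTiter-Glo ATP luminescence after 48 or 72 h compound exposure at 37 °C. Mouse NIH 3T3 fibroblasts were seeded at 400 cells/well and dosed by 23 nL pin transfer.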
An asterisk follows results filed as active; i = inactive; ? = inconclusive; · = no result given; [ ] = remark or other dose. Unless noted, calls come from the whole dose curve; as a rule, active = well fitted curve in the direction sought with a large enough effect; inconclusive = small, poorly fitted or top-dose-only effect, or another doubt; inactive = no such curve, though single readings can be large; an effect the other way counts as inactive or inconclusive. % is set by controls: 0 for no effect and ±100 for the full control effect; potency is the fitted concentration of half-maximal effect.

SMILES | hNpr1 antagonist | FLuc inh | HEK293 tox | NIH3T3 tox
O=C(NCc1cccc(C(F)(F)F)c1)c1ccc2nnc(Cc3ccco3)n2c1 | · | · | -26.3% | ?
O=C1N(Cc2ccc(F)cc2)C[C@H]2CN(Cc3cnc4ccccc4c3)CCN12 | ? | i | ? | 70.8µM*
CC(=O)N1CCC(N2C[C@H](O)C[C@H]2c2nc(-c3ccccc3)no2)CC1 | 0.8%[70.6 µM] | i | -0.2%[172 µM] | -4.5%[138 µM]
COc1ccc(Nc2ccnc(N3CCC(NC(=O)c4ccccc4OC)CC3)n2)cc1 | · | · | 50.1µM* | ?
COc1ccc(NC(=O)COc2cccc(-c3nnc4n3CCCC4)c2)cc1 | -1.1% | i | 0.1% | -13.8%
Fc1ccc(-c2cnc([C@@H]3COCCN3Cc3cnc4ccccc4c3)[nH]2)cc1 | -28.7%[70.6 µM] | i | 89.1µM* | ?
Cc1cc(C)cc(C(=O)N2CCC(CC(=O)NCc3ccccc3)C2)c1 (centres undefined) | 10.4% | i | -0.7% | 0.6%
O=C(c1ccccc1OC1CCN(C2Cc3ccccc3C2)CC1)N1CCCCC1 | 0.2% | i | ? | -20.1%
Cc1ccsc1C(=O)N1CCC2(CC1)NCCc1c2[nH]c2ccccc12 | -30.5% | i | 44.7µM* | -27.4%
O=C(Cc1ccccc1Cl)Nc1ccc(-c2nnc3n2CCCC3)cc1 | 7.8% | i | -2.1% | -4.5%
CN1c2cc(C(=O)Nc3cccc(F)c3)ccc2C(=O)N2CCCCC21 (centres undefined) | -22.8% | 25.1µM* | ? | -22.2%
CC1CCC(NC(=O)c2cc(-c3ccc[nH]3)n[nH]2)CC1 (centres undefined) | 4.6% | ? | 5.1% | 0.0%
Cc1ccccc1N(C)C1CN(Cc2ccc(F)cc2)C1 | · | · | ? | -22.7%[138 µM]
CC(C(=O)N1CCOc2ccc(CCC(=O)NCC3CC3)cc2C1)c1ccccc1 (centres undefined) | · | · | ? | -10.7%
CNC(=O)CCn1ncc2cc(OC3CCc4cccc(-c5cccc(CO)c5)c43)ccc21 (centres undefined) | -1.3%[70.6 µM] | ? | 79.4µM* | ?
COCC(=O)NC[C@H]1O[C@@H](CO)[C@@H](O)[C@H]1N1CCC(C)CC1 | 8.5%[70.6 µM] | i | -2.5%[172 µM] | 3.7%[138 µM]
COc1ccccc1CNC(=O)c1cc2cn(C(C)C)cc2s1 | ? | i | ? | -25.2%
O=C(c1ccccn1)N1CCC(Cc2ccc(COc3ccncc3)cc2)CC1 | · | · | ? | 25.1µM*
COCC(=O)NC1CCN(c2nccc(Nc3ccc(C)cc3)n2)CC1 | · | · | ? | 35.5µM*
O=C(Nc1cccc(C(F)(F)F)c1)c1nc2c(o1)CCN(Cc1ccc(F)cc1)CC2 | -30.3%[70.6 µM] | i | 28.2µM* | 28.2µM*
COc1ccc2nc([C@H]3CCN(Cc4cccc(OC(F)(F)F)c4)C3)[nH]c2c1 | ? | ? | 100µM* | 89.1µM*
COc1cccc(-c2cc3c(=O)n(CCNC(=O)C(C)Oc4ccccc4)ccn3n2)c1 (centres undefined) | ? | ? | 44.7µM* | ?
COc1cc(-c2nc(-c3c(C)noc3C)cc3c2cc(C)n3C)ccn1 | -1.0%[70.6 µM] | i | ? | ?
O=C(Nc1cccc(-c2nnc3n2CCCC3)c1)c1ccc(Cl)cc1 | -19.6% | ? | ? | ?
COc1cccc(CC2(CO)CCCN(c3ccc(-c4nccn4C)nn3)C2)c1 (centres undefined) | -9.7% | i | 20µM* | ?
SMILES | hNpr1 antagonist | FLuc inh | HEK293 tox | NIH3T3 tox
CN(C)CCNc1cc(-c2ccc3ccccc3n2)c2cc[nH]c2n1 | -2.0% | i | 39.8µM* | ?
Cc1noc(C)c1-c1cc2c(cc(C)n2C)c(-c2cccnc2)n1 | 4.4%[70.6 µM] | i | ? | ?
O=C(C1CC1)N1CCCN(Cc2ccc3c(c2)OCO3)c2ccccc21 | -0.1% | i | ? | ?
CC1(CNc2ccccc2)COc2ccc(C(=O)Nc3ccc4[nH]ccc4c3)cc2N1 (centres undefined) | -27.8%[70.6 µM] | 10µM* | ? | 39.8µM*
COCc1cccc(-c2n[nH]c3c2CC(=O)N(Cc2ccc(OC)cc2)C3)c1 | -21.5%[70.6 µM] | i | ? | 25.1µM*
CNC(=O)c1cc(-c2ccc(C(F)(F)F)cc2)nc2c1cnn2C | · | · | -20.2% | ?
CCC(=O)N1CCCN(Cc2ccc3c(c2)OCO3)c2ccccc21 | -1.6% | i | 44.7µM* | ?
COc1ccccc1-c1cccc(CN2CCC(N[S+](=O)([O-])c3cccc(C(F)(F)F)c3)CC2)c1 | · | · | ? | 12.6µM*
O=C(c1n[nH]c2ccccc12)N1CC(Oc2ccccc2-c2nc(C3CC3)no2)C1 | -4.0% | i | ? | ?
O=C(c1cccc2c1CCN2C(=O)Nc1ccccc1)N1CCN(c2ccccc2)CC1 | -23.6% | 28.2µM* | ? | -17.1%
COCCNC(=O)CNC(=O)c1ccc(-c2cnc3ccccc3c2)cc1 | · | · | -11.8% | -20.3%
C[S+](=O)([O-])N1CCCC1C(=O)N1CCC2(CC1)CC(=O)Nc1ccccc1O2 (centres undefined) | · | · | -3.2% | i
Cc1nc(CC(=O)NCc2ccc3[nH]c(-c4ccc(F)cc4)c(C)c3c2)cs1 | ? | 35.5µM* | ? | ?
CC1(Cc2ccc3c(c2)OCO3)CCCN(CC(=O)NCc2ccco2)C1 (centres undefined) | ? | i | 44.7µM* | -24.9%
CC(C)(C)c1nnc2ccc(C(=O)NCc3ccccn3)cn12 | · | · | -8.1%[172 µM] | -29.3%[138 µM]
COc1ncc(-c2cnc3[nH]cc(CC(=O)N4CCOCC4)c3c2)cn1 | 3.7%[70.6 µM] | i | -18.1%[172 µM] | 79.4µM*
Clc1ccc(C2Cn3nnc(-c4nc(-c5ccc6c(c5)OCO6)no4)c3CO2)cc1 (centres undefined) | 4.1% | i | 2.4% | 3.7%
COc1ccc(OC)c(-c2cnc3[nH]cc(CC(N)=O)c3c2)c1 | ? | i | -25.8%[172 µM] | ?
CNC(=O)c1cc(C)nc2onc(C3CCCN3C(=O)c3cccnc3)c12 (centres undefined) | · | · | i | 0.7%
COc1cc(-c2nc(-c3c(C)noc3C)cc3cc(C)oc23)ccn1 | 4.6%[70.6 µM] | i | ? | ?
Cc1ccc(-c2ncc(C(=O)Nc3ccc(F)cc3C)c(-c3ccncc3)n2)cc1 | -3.3% | i | 39.8µM* | 22.4µM*
O=C(NCc1ccc(C(F)(F)F)cc1)[C@@H]1Cc2nc[nH]c2CN1Cc1ccccn1 | 0.6%[70.6 µM] | i | -27.3%[172 µM] | ?
COc1ccc(-c2cc(C[C@H]3CNCC[C@H]3CC(=O)Nc3nccs3)no2)cc1 | -0.9%[70.6 µM] | i | 100µM* | 79.4µM*
CN1CCC(NC(=O)C2(C)CN(Cc3ccccc3)Cc3ccc(Nc4ccccc4)nc32)CC1 (centres undefined) | -3.0% | i | 17.8µM* | 15.8µM*
O=C1COc2ccc(OCc3ccccc3)nc2CN1CCOc1ccccc1 | ? | i | 89.1µM* | ?
Cc1nc(CN2C(=O)OC3(CCN(C(=O)c4scnc4C)CC3)C2(C)c2ccccc2)cs1 (centres undefined) | -0.6% | i | -14.0% | 28.2µM*
